Tg IFNy HTS = blocks Toxoplasma gondii growth in the presence of IFN-gamma; Toxoplasma gondii growth in IFN-gamma-treated host cells; hits give low values; activity change, negative = inhibition, % (test concentration not listed); 69,000 compounds, 3.8% hits; in the data active means activity change below about -70%, passing the limit was not always enough;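 further: host cells are HeLa cells infected with Toxoplasma gondii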
Large screens that a line does not name were inactive; ! = not active in a repeat. The full list was thinned out, with hits kept by preference.

Cc1ccc(NC(=O)CC(=O)NCCCn2ccnc2)cc1Cl	none
CN1C(=O)c2cc(NC(=O)c3cscn3)ccc2OC[C@H]2O[C@@H](CC(=O)N3CCOCC3)CC[C@@H]21	none
Cc1ccc(NC(=O)Cn2ncc3c(N4CCCC4)ncnc32)cc1Cl	none
CCc1ccc(Nc2nc(C(=O)NCc3ccc(N(C)C)cc3)nc3ccccc23)cc1	none
CC(c1nccs1)N(C)C(=O)c1cccc(NC(=O)C2CCCC2)c1 (configuration not stated)	none
Cc1ccc(F)cc1NC(=O)c1nnn(Cc2nc(-c3ccc(OC(C)C)cc3)oc2C)c1C	none
O=C(NCCc1c[nH]c2ccccc12)c1cccnc1	none
Cc1ccc(-c2nc3c(s2)CN(C(=O)Nc2cc(C)ccc2C)CC3)cc1	none
COCCN1CCN(c2ccc3ccc(C(=O)NCc4cccs4)cn23)CC1	none
CC(C)C[C@H](NC(=O)[C@@H](NC(=O)c1cccc(-c2ccccc2)n1)[C@@H](C)O)B(O)O	none
Cc1ccc(S(=O)(=O)NCCc2csc(-c3ccc(Cl)cc3)n2)cc1C	Tg IFNy HTS -82.6
CN1CCC2(CC1)CN(C(=O)CC1NC(=O)c3ccccc31)CCN2C (configuration not stated)	none
CCOC(=O)c1nc(N2CCN(C3CCCCC3)CC2)c2ccccc2n1	none
CC(=O)CCc1c(C)c2cccc(C)c2[nH]c1=O	none
COc1ccc(C(=O)NC2CCCc3c2cnn3Cc2ccccc2Cl)cc1 (configuration not stated)	Tg IFNy HTS -80.2
COc1ccc(CNC(=O)NC2CCCN(S(=O)(=O)c3ccc(C)cc3)C2)cc1 (configuration not stated)	none
COc1ccc(S(=O)(=O)N2CCC3(CC2)Nc2cc(OC)ccc2-n2cccc23)cc1	none
COC(=O)[C@@H]1C[C@@H](NC(=O)c2cc(Cl)cc(OC)c2)CN1C	none
CS(=O)(=O)N1CCc2sc(C(=O)NCc3ccccc3)cc21	none
O=C(CCCCCCC(=O)Nc1ccccc1)NO	Tg IFNy HTS -84!
Cc1ccc(S(=O)(=O)N2CC(C(=O)Nc3cccc(F)c3)C3(CCOCC3)C2)cc1 (configuration not stated)	Tg IFNy HTS -75.1
C[C@@H](Cn1nnc2ccccc21)NC(=O)c1ccc2c(c1)OCO2	none
NC(=S)c1cc(-c2ccccc2)c(C(F)(F)F)s1	Tg IFNy HTS -93
Cc1ccc(C)c(CN2CCC3(CC2)N=C(c2ccc(Br)cc2)C(=O)N3)c1	none
Cc1ccc(SCCNS(C)(=O)=O)cc1	none
CCOCCn1cnc(-c2ccccc2)c1-c1c(CC)nn(C)c1Cl	none
CCc1ccc(NC(=O)c2nc(Nc3ccccc3)c3ccccc3n2)cc1	none
COC(=O)c1c(NCc2ccccc2F)c2cccc(Cl)c2[nH]c1=O	none
CO[C@H]1CN(C(=O)CCc2ccc3c(c2)OCO3)CC[C@H]1N	none
COC(=O)c1c(NCCc2cccs2)c2cccc(Cl)c2[nH]c1=O	Tg IFNy HTS -85.7
CCOC(=O)c1c(NC(=O)CSc2nc(C)cc(C)n2)sc(C(C)=O)c1C	none
CCN(CC)CCn1c(=O)c(Cc2ccc(OC)cc2)nc2ccccc21	none
Cc1ccc2c(c1C)-n1cccc1C1(CCN(C(=O)CC3CCCCC3)CC1)N2	none
O=C(O)c1ccc(-c2c[nH]c3ncc(-c4ccccc4)cc23)cc1C1CCCC1	Tg IFNy HTS -85
O=c1cc(-c2ccc(O)c(O)c2)oc2cc(O)cc(O)c12	none
OCc1ccc(-c2nccn2-c2cccc3c2CCC3)o1	none
Cc1cccc(N2CCN(C(=O)c3ccc(-c4csc(C5CC5)n4)cc3)CC2)c1C	none
O=C(c1cccs1)N1CCCC(c2[nH]nc3nccnc23)C1 (configuration not stated)	none
Cc1oncc1C(=O)N1CCn2c(Cn3cccn3)cnc2C1	none
COCC(C)(C)CNC(=O)c1c(C)cc(C)[nH]c1=O	none
CC1CCN(S(=O)(=O)c2ccc3c(c2)CCC(=O)N3CC(=O)NCc2ccccc2)CC1	none
COc1ccc(C=O)c(OC)c1	none
c1ccc2c(c1)CC1(CCCCC1)n1nnnc1-2	none
Cc1cc(C(=O)NCC2COc3ccccc3O2)nn1C (configuration not stated)	none
CCN1c2cc(C)ccc2-n2cccc2C12CCN(C(=O)Nc1ccc(OC)cc1OC)CC2	Tg IFNy HTS -72.5
O=S(=O)(NCCc1ccc(Cl)cc1)c1cc(Cl)sc1Cl	none
Cc1occc1C(=O)N1CCC2(CC(Nc3cccc(C#N)n3)CO2)C1 (configuration not stated)	Tg IFNy HTS -98
Cc1ccc(N2CCCC2=O)cc1S(=O)(=O)Nc1ccc2c(c1)CC(=O)N2	none
CCOC(=O)c1c(C)n(S(=O)(=O)CC)c2cc(OC)c(NS(=O)(=O)CC)cc12	none
Cc1ccccc1-c1nc(Cn2nnc(C(=O)Nc3ccccc3)c2C)c(C)o1	none
CNC(=O)CN1CCO[C@H]2CN(C(=O)c3cnccn3)C[C@@H]21	none

High-throughput results: PubChem, Broad Institute
